Among all 290,000 compounds or so, about 3,000 (1%) were called active. The rule behind the calls is not given here. What follows is part of a selection rich in actives, with near analogues and random picks from the rest.
Molecular target: Polyadenylate-binding protein 1 (Homo sapiens) (UniProt P11940)
Assay: PABP poly(A) RNA binding inhibitors, primary screen, biochemical, fluorescence polarization, uHTS (AID 2014);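 note: calls also rest on retests at 20 µM and on dose response follow-up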
Conditions: stronger effect = higher value

Chain of Polyadenylate-binding protein 1 (Homo sapiens) (P11940 whole entry, looked up): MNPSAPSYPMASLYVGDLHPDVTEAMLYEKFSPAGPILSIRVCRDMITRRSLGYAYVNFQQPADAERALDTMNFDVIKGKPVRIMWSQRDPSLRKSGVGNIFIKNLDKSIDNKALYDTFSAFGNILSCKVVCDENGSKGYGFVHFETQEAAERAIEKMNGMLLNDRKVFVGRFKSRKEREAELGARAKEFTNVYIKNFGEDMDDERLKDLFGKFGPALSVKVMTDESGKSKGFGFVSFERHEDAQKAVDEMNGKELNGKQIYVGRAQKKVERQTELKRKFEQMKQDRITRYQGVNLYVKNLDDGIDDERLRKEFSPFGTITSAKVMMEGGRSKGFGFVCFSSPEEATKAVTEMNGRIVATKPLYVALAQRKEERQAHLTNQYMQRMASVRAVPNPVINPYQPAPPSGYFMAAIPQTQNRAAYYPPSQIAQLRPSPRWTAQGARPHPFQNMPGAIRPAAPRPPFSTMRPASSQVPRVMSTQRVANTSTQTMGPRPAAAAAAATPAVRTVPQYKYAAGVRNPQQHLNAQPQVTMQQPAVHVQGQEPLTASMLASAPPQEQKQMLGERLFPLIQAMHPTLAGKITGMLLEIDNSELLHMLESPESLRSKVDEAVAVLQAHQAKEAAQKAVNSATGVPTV

CC(NC(=O)CCCC1CCCCC1)c1ccc(S(N)(=O)=O)cc1 (centres undefined)
inhibition (at 35 µM): -0.5% (inactive)

Cc1ccc(C)c(SCc2nc3sc(C(=O)O)c(C)c3c(=O)[nH]2)c1
inhibition (at 35 µM): -4% (inactive)

CCC1(CC)Cc2ccccc2-c2nc(CCl)[nH]c(=O)c21
inhibition (at 35 µM): -1.7% (inactive)

O=C(c1c(F)cccc1F)N1CCN(c2ncc(Br)cn2)CC1
inhibition (at 35 µM): 0.7% (inactive)

Cc1ccc(-n2ncc3c2CC(C)(C)CC3NC(=O)CCc2cnn(C)c2)cc1 (centres undefined)
inhibition (at 35 µM): 54.6% (inactive) | inhibition (confirmation repeats, at 20 µM): 27.1%

COc1ccc(CCn2c(-c3ccco3)nc3nc4ccccc4nc32)cc1OC
inhibition (at 35 µM): 12.4% (inactive)

COc1cc(CCC(=O)N2CCN(c3ccccc3Cl)CC2)cc(OC)c1OC
inhibition (at 35 µM): 9.6% (inactive)

COC(=O)CCCC1=CC2=CC(=O)C(C)(OC(=O)c3cccs3)C(=O)C2=CN1CC1CC1 (centres undefined)
inhibition (at 35 µM): 32.8% (inactive)

CCOc1ccc(S(=O)(=O)Nc2ccc(OC)nc2)cc1
inhibition (at 35 µM): 9.7% (inactive)

CN=C1S/C(=C\c2ccc(Sc3ccc(Cl)cc3)o2)C(=O)N1C
inhibition (at 35 µM): -5.7% (inactive)

CCN1C(=O)/C(=c2\s/c(=C3\Sc4ccccc4N3C)c(=O)n2C)N(C)C1=S
inhibition (at 35 µM): -6.7% (inactive)

Cn1c(-c2ccco2)nc2cc3ccccc3cc21
inhibition (at 35 µM): 4% (inactive)

CN1CCCC(OC(=O)COc2ccc(Br)cc2)C1 (centres undefined)
inhibition (at 35 µM): 0.4% (active) | inhibition (confirmation repeats, at 20 µM): 55%

COc1ccc(OC)c(-n2c(-c3ccn[nH]3)n[nH]c2=S)c1
inhibition (at 35 µM): -4.8% (inactive)

C/C=C(/C)C(=O)OC1Cc2c(ccc3ccc(=O)oc23)OC1(C)C (centres undefined)
inhibition (at 35 µM): 5.5% (inactive)

COc1ccc(N=C(C)c2sc3ccccc3c2O)cc1
inhibition (at 35 µM): -3.8% (inactive)

CCOC(OCC)c1ccc(/C=C\c2nccc(N)n2)cc1
inhibition (at 35 µM): -16.6% (inactive)

Cc1ccc(C(=O)NC2CCN(C(=O)Nc3ccccc3Cl)CC2)cc1
inhibition (at 35 µM): 8.2% (inactive)

COc1ccc(C2NC(=O)c3ccccc3N2)cc1 (centres undefined)
inhibition (at 35 µM): 15.7% (inactive)

Cc1cc(C(=O)CSc2nc(N)cc(=O)[nH]2)c(C)n1Cc1ccco1
inhibition (at 35 µM): 10.5% (inactive)

COC(=O)[C@H](Cc1ccccc1)NC(=O)Nc1ccc(OC)cc1
inhibition (at 35 µM): -6.6% (inactive)

Cc1cc2c(cc1C)[n+](C)cn2CC(O)COCC1CC=CCC1 (centres undefined)
inhibition (at 35 µM): 77.8% (active)

Cc1cc(OC(=O)c2c(Cl)cccc2Cl)nc(C)n1
inhibition (at 35 µM): 8.5% (inactive)

CCSc1nc(O)c(C(c2cccc(OC)c2)c2c(O)nc(SCC)[nH]c2=O)c(=O)[nH]1
inhibition (at 35 µM): 8.4% (inactive)

COCC(=O)N1CCc2ccc(NC(=O)c3ccccc3Cl)cc2C1
inhibition (at 35 µM): 9.8% (inactive)

C[N+]1(CCNC(=O)/C=N/O)CCCCC1
inhibition (at 35 µM): 63.4% (active)

Cc1c(C2=CCN(S(=O)(=O)c3ccc(Cl)cc3)CC2)c2ccccc2n1C
inhibition (at 35 µM): 4.5% (active) | inhibition (confirmation repeats, at 20 µM): 95.9%

COc1ccc(Cc2nc3ccc(C(=O)NCC4CCOCC4)cc3o2)cc1OC
inhibition (at 35 µM): 11.1% (inactive)

NC(=O)c1c(NC(=O)c2ccccc2)sc2c1CCCC2
inhibition (at 35 µM): 3.6% (inactive)

O=C(CSc1ccc(-c2ccco2)nn1)Nc1cccc(F)c1
inhibition (at 35 µM): -7.4% (inactive)

COCCCNC(=O)Cc1ccc(-n2c(C)nc3cccnc32)cc1
inhibition (at 35 µM): 36% (inactive) | inhibition (confirmation repeats, at 20 µM): 12%

CCOC(=O)C1(Cc2ccccc2C)CCCN(C(=O)CCc2c(C)noc2C)C1 (centres undefined)
inhibition (at 35 µM): 2.2% (inactive)

Cc1nc2nc(SCC(=O)NCc3ccco3)nn2c(C)c1Cc1ccccc1
inhibition (at 35 µM): 10.6% (inactive)

Cc1cc(O)c(C(=O)/C=C/c2c(F)c(F)c(F)c(F)c2F)c(=O)o1
inhibition (at 35 µM): -2.1% (inactive)

O=C(c1ccc(CS(=O)(=O)c2ccccc2)o1)N1CCN(c2ccccc2)CC1
inhibition (at 35 µM): 28.3% (active) | inhibition (confirmation repeats, at 20 µM): 62.1%

COCc1ccc(CN2CCC(Oc3ccc(C(=O)NCc4ccccn4)cc3)CC2)o1
inhibition (at 35 µM): -1.3% (inactive)

O=C(CCNS(=O)(=O)c1cccs1)N1CCN(c2ccc(F)cc2)CC1
inhibition (at 35 µM): 2.5% (inactive)

Cc1cccc(NC(=O)Nc2nnc(-c3ccccc3)o2)c1
inhibition (at 35 µM): -0.4% (inactive)

C/C(=N\NC(=O)CC(C)C)c1c(C(F)(F)F)[nH]n(-c2nc3ccccc3s2)c1=O
inhibition (at 35 µM): -1.1% (inactive)

COc1ccccc1NC(=O)Nc1nnc(Cc2ccc(F)cc2)s1
inhibition (at 35 µM): -15% (inactive)

Cc1ccc(Nc2nc(C)cc(C)c2C(N)=O)cc1
inhibition (at 35 µM): 3.4% (inactive)

COc1ccc(C(CNC(=O)c2ccc(S(=O)(=O)Nc3ccccc3F)cc2)N(C)C)cc1 (centres undefined)
inhibition (at 35 µM): 53.4% (active) | inhibition (confirmation repeats, at 20 µM): 116%

CCNc1c(NS(=O)(=O)c2ccc(C3CCCCC3)cc2)c(=O)oc2ccccc12
inhibition (at 35 µM): 2.8% (inactive)

Cc1cc(=O)[nH]c(SCc2cc(Cl)ccc2OC(F)F)n1
inhibition (at 35 µM): 0.2% (inactive)

CCc1cccc(C)c1NC(=O)CSc1nnc(-c2ccco2)n1N
inhibition (at 35 µM): -0.1% (inactive)

O=C(NCc1cccc(CNC(=O)Nc2cccc(O)c2)c1)Nc1cccc(O)c1
inhibition (at 35 µM): 3.3% (inactive)

O=C(CC12CC3CC(CC(C3)C1)C2)NCc1ccco1
inhibition (at 35 µM): -13.1% (inactive)

N#Cc1ccccc1CN1C(=O)S/C(=C/c2cccn2-c2cccc(C(=O)O)c2)C1=O
inhibition (at 35 µM): 37.4% (active) | inhibition (confirmation repeats, at 20 µM): 65.8%

Cc1ccc(NC(=O)Cc2nnc(SCC(=O)Nc3nncs3)n2C)cc1
inhibition (at 35 µM): -10.3% (inactive)

Fc1cc(F)c2nc(N3CCOCC3)sc2c1
inhibition (at 35 µM): 6.9% (inactive)

S=C(NCc1ccc2c(c1)OCO2)NCc1ccco1
inhibition (at 35 µM): 2.5% (inactive)

CN(C)S(=O)(=O)c1cccc(-c2nn(-c3ccccc3)cc2/C=C2\SC(=S)N(CC(=O)O)C2=O)c1
inhibition (at 35 µM): 38.3% (inactive)

O=C(N/N=C/c1cc(Cl)cc([N+](=O)[O-])c1O)C(O)(c1ccccc1)c1ccccc1
inhibition (at 35 µM): 30.5% (inactive)

CCC(CC)C(=O)N1CCN(c2cccc(C)c2C)CC1
inhibition (at 35 µM): -1.2% (inactive)

CCOC(=O)c1c(C)[nH]c(C2=NNC(=NC(C)COC)SC2)c1C (centres undefined)
inhibition (at 35 µM): 50.4% (active) | inhibition (confirmation repeats, at 20 µM): 104%

Cc1cc(/C=C2\SC(=Nc3ccc(N4CCOCC4)cc3)N(C)C2=O)c(C)n1-c1cccnc1
inhibition (at 35 µM): 0.7% (inactive)

Cc1cc(C)n(CCC(=O)N2CCN(S(=O)(=O)c3ccc(C)c(C)c3)CC2)n1
inhibition (at 35 µM): -7.6% (inactive)

COc1ccc(/C=N/OCc2ccccc2C#N)c(OC)c1
inhibition (at 35 µM): 12.1% (inactive)

O=C(NCCCn1ccnc1)C(=O)NCC1OCCN1S(=O)(=O)c1cc(F)ccc1F (centres undefined)
inhibition (at 35 µM): 58.4% (active)

CCCN(c1ccc(C)cc1)c1nc(=O)c2cccnc2s1
inhibition (at 35 µM): 71.4% (active)

CC(C)Nc1ccc(-n2nc3ccccc3[n+]2[O-])cc1
inhibition (at 35 µM): 1% (inactive)

CCc1nnc(NC(=O)/C=C/c2ccc(C)o2)s1
inhibition (at 35 µM): 4.4% (active) | inhibition (confirmation repeats, at 20 µM): 56.5%

COC(=O)Cc1ccc(NC(=S)NCc2ccc(Cl)cc2)cc1
inhibition (at 35 µM): 1.5% (inactive)

CCOc1ccc(N(C)S(=O)(=O)c2cnc[nH]2)cc1
inhibition (at 35 µM): -4.6% (inactive)

CCOC(=O)/C=c1\s/c(=C\c2ccccc2OC)c(=O)n1CC(=O)N1CCOCC1
inhibition (at 35 µM): 7.9% (inactive)

NC(=O)c1c(Nc2nc3c(F)cccc3s2)sc2c1CCCC2
inhibition (at 35 µM): -15.3% (active) | inhibition (confirmation repeats, at 20 µM): 73.7%

C[C@@H](NC(=O)[C@@H]1Cc2ccccc2CN1)C(=O)NC1CCCC1
inhibition (at 35 µM): 21% (inactive)

Cc1ccc(N2CCN(C(=O)c3cccs3)CC2)c(C)c1
inhibition (at 35 µM): 3.2% (inactive)

Cc1cccc(-c2c(NC(=O)c3ccco3)oc3ccc(Cl)cc3c2=O)c1
inhibition (at 35 µM): -6.1% (inactive)

O=C(Nc1ccccc1)/C(=C\c1ccco1)NC(=O)c1ccco1
inhibition (at 35 µM): 14.9% (inactive)

c1ccc(C2=Nc3cccc4cccc(c34)N2)cc1
inhibition (at 35 µM): 11.1% (inactive)

CN1CCc2c(sc3c2c(NCc2ccco2)nc2nnnn23)C1
inhibition (at 35 µM): 94.1% (active)

CCN(CC)c1ccc2oc(=O)c(C)nc2c1
inhibition (at 35 µM): 116% (active) | inhibition (confirmation repeats, at 20 µM): 62.7%

Cc1ccc(Cn2c(C)nc3c(c2=O)c2nc4ccccc4nc2n3Cc2ccco2)cc1
inhibition (at 35 µM): 17.9% (inactive)

COCCCNS(=O)(=O)c1cccc(S(=O)(=O)c2cccc(S(=O)(=O)NCCCOC)c2)c1
inhibition (at 35 µM): -6.2% (inactive)

O=C(CNC(=O)c1ccc(Br)o1)NCC1CCCO1 (centres undefined)
inhibition (at 35 µM): -3.6% (inactive)

Cc1c(NC(=O)c2c([N+](=O)[O-])cnn2C)c(=O)n(-c2ccccc2)n1C
inhibition (at 35 µM): -1.3% (inactive)

CC(C)c1ccc(S(=O)(=O)N2CCC3(CC2)OCCO3)cc1
inhibition (at 35 µM): -6.1% (inactive)

Cc1cccc(NC(=O)/C(=C\c2ccco2)NC(=O)c2ccccc2)c1
inhibition (at 35 µM): 52.1% (active)

CS(=O)(=O)c1ccc2c(c1)SC1=NC(=O)/C(=C/c3ccco3)C(=N)N12
inhibition (at 35 µM): 91% (active)

Cc1cc(C)c2nc(-c3ccco3)cc(C(=O)O)c2c1
inhibition (at 35 µM): 91.2% (active)

CCCc1nc2c(c(=O)c3ccccc3n2C)c(=O)n1-c1cc(C)cc(C)c1
inhibition (at 35 µM): 4.7% (inactive)

COc1cc(C(=O)Nn2c(CC(C)C)nc3ccccc3c2=O)cc(OC)c1OC
inhibition (at 35 µM): 1.2% (inactive)

O=C(NC1CCCC1)C1CC(=O)N(c2ccc(F)cc2)C1 (centres undefined)
inhibition (at 35 µM): -2.5% (inactive)

O=C(Nc1ccc(Br)cc1F)C1CC(=O)N(C2CCCCC2)C1 (centres undefined)
inhibition (at 35 µM): -1% (inactive)

O=C(NCC(=O)N1CCN(c2ncc(C(F)(F)F)cc2Cl)CC1)c1ccc(Br)o1
inhibition (at 35 µM): 3.4% (inactive)

S=C(NCc1ccco1)Nc1ccc2c(c1)OCCO2
inhibition (at 35 µM): 76.8% (active) | inhibition (confirmation repeats, at 20 µM): 58.4%

CN1/C(=C\C(=O)c2cccnc2Cl)C(C)(C)c2ccccc21
inhibition (at 35 µM): -4.7% (inactive)

COCc1cc(=O)n2[nH]c(C)c(-c3ccccc3)c2n1
inhibition (at 35 µM): 8.4% (inactive)

Cc1ccc(C(=O)COC(=O)CCN2C(=O)C3C4CCC(C4)C3C2=O)cc1C (centres undefined)
inhibition (at 35 µM): -12.4% (inactive)

O=C1CCNCCN1[C@H](CO)Cc1ccccc1
inhibition (at 35 µM): -8.7% (inactive)

N#CC1=C(N)Oc2c(ccc3cccnc23)C1c1ccncc1 (centres undefined)
inhibition (at 35 µM): 10.6% (inactive)

From PubChem BioAssay AID2014 (Sanford-Burnham Center for Chemical Genomics, 2009)
